Results from PubChem BioAssay AID1159580 (chemical genetic matrix, 2015).
Values joined by “and” are separate entries in the source; they are usually repeats but may differ in a detail not shown here. Equal values may be shown once. Hit rate of the full screen: of about 5,500 compounds, about 2,000 (36%) were called active. Not shown: some 18% with an inconclusive outcome. Cut-off read from the data, not from the text of the source: active = normalized growth mostly below about 0.91 (no sharp cut-off); inconclusive = no clear call, values can overlap the other calls; inactive = mostly above about 0.92. The list shows a part of the results.

Test: chemical genetic growth profiling, strain panel (AID 1159580);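 note: tested at 20 µM; growth read once vehicle control cultures reached saturation at 30 °C; 1 = growth at the plate median or of vehicle wells; lower values mean less growth of the strain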
Conditions: growth OD
[1] = S. cerevisiae deletion strains, locus YAL040C, strain CLN3, active compounds read low
[2] = S. cerevisiae deletion strains, locus YER002W, strain NOP16, active compounds read low
[3] = S. cerevisiae deletion strains, locus YMR307W, strain GAS1, active compounds read low
[4] = S. cerevisiae deletion strains, locus YNL175C, strain NOP13, active compounds read low
[5] = S. cerevisiae deletion strains, locus YNL197C, strain WHI3, active compounds read low
[6] = S. cerevisiae deletion strains, locus YNL224C, strain SQS1, active compounds read low
[7] = S. cerevisiae deletion strains, locus YNL322C, strain KRE1, active compounds read low
[8] = S. cerevisiae deletion strains, locus YOR083W, strain WHI5 (second series), active compounds read low
[9] = S. cerevisiae deletion strains, locus YPL241C, strain CIN2, active compounds read low

Measured: normalized growth

COc1ccc(NC(=O)c2ccc(-c3ccc(-c4noc(C)n4)cc3C)cc2)cc1N1CCN(C)CC1
inactive: [1] 1.05 | S. cerevisiae deletion strains, locus YCL061C, strain MRC1 (second series), active compounds read low 0.982 | S. cerevisiae deletion strains, locus YDR363W, strain ESC2, active compounds read low 0.959 | [2] 1.01 | S. cerevisiae deletion strains, locus YJR075W, strain HOC1, active compounds read low 0.974 | [3] 0.933 | S. cerevisiae deletion strains, locus YNL153C, strain GIM3, active compounds read low 0.946 | [4] 1.02 | [5] 1.04 | [6] 1.01 | [7] 0.965 | [8] 0.939 | [9] 0.994

CC(=O)NCCc1c[nH]c2ccc(O)cc12
inactive: [1] 1 | S. cerevisiae deletion strains, locus YBR021W, strain FUR4, active compounds read low 1.03 | S. cerevisiae deletion strains, locus YBR229C, strain ROT2, active compounds read low 0.96 | S. cerevisiae deletion strains, locus YCL029C, strain bik1, active compounds read low 0.98 | S. cerevisiae deletion strains, locus YDL035C, strain GPR1, active compounds read low 1.01 | S. cerevisiae deletion strains, locus YDL074C, strain BRE1, active compounds read low 0.953 | S. cerevisiae deletion strains, locus YDL101C, strain DUN1, active compounds read low 0.977 | S. cerevisiae deletion strains, locus YDL134C, strain PPH21, active compounds read low 0.993 | S. cerevisiae deletion strains, locus YDL185W, strain tfp1, active compounds read low 0.983 | S. cerevisiae deletion strains, locus YDL192W, strain arf1, active compounds read low 0.982 | S. cerevisiae deletion strains, locus YDR101C, strain arx1, active compounds read low 0.929 | S. cerevisiae deletion strains, locus YDR150W, strain NUM1, active compounds read low 1.01 | S. cerevisiae deletion strains, locus YDR162C, strain NBP2, active compounds read low 0.999 | S. cerevisiae deletion strains, locus YDR318W, strain mcm21, active compounds read low 0.992 | S. cerevisiae deletion strains, locus YDR388W, active compounds read low 0.991 | S. cerevisiae deletion strains, locus YDR502C, strain sam2, active compounds read low 0.985 | S. cerevisiae deletion strains, locus YEL061C, strain CIN8, active compounds read low 0.984 | [2] 0.993 | S. cerevisiae deletion strains, locus YER110C, active compounds read low 0.986 | S. cerevisiae deletion strains, locus YER155C, strain BEM2, active compounds read low 0.998 | S. cerevisiae deletion strains, locus YER167W, strain BCK2, active compounds read low 0.992 | S. cerevisiae deletion strains, locus YGL078C, strain dbp3, active compounds read low 0.999 | S. cerevisiae deletion strains, locus YGL086W, strain mad1, active compounds read low 0.962 | S. cerevisiae deletion strains, locus YGL248W, strain PDE1, active compounds read low 0.98 | S. cerevisiae deletion strains, locus YGR078C, strain PAC10, active compounds read low 1.01 | S. cerevisiae deletion strains, locus YGR135W, strain pre9, active compounds read low 1.06 | S. cerevisiae deletion strains, locus YGR252W, strain gcn5, active compounds read low 1.05 | S. cerevisiae deletion strains, locus YHR030C, strain SLT2, active compounds read low 0.997 | S. cerevisiae deletion strains, locus YHR079C, strain IRE1 (second series), active compounds read low 0.992 | S. cerevisiae deletion strains, locus YHR094C, strain hxt1, active compounds read low 0.991 | S. cerevisiae deletion strains, locus YHR129C, strain ARP1, active compounds read low 0.993 | S. cerevisiae deletion strains, locus YHR200W, strain rpn10, active compounds read low 0.989 | S. cerevisiae deletion strains, locus YIL066C, strain RNR3, active compounds read low 0.956 | S. cerevisiae deletion strains, locus YIL073C, strain SPO22, active compounds read low 0.989 | S. cerevisiae deletion strains, locus YIL125W, strain kgd1, active compounds read low 0.988 | S. cerevisiae deletion strains, locus YIR030C, strain dcg1, active compounds read low 0.997 | S. cerevisiae deletion strains, locus YJL095W, strain BCK1, active compounds read low 0.982 | S. cerevisiae deletion strains, locus YJL134W, strain LCB3, active compounds read low 0.992 | S. cerevisiae deletion strains, locus YJL168C, strain set2, active compounds read low 0.995 | S. cerevisiae deletion strains, locus YJL187C, strain SWE1 (second series), active compounds read low 0.95 | S. cerevisiae deletion strains, locus YJR043C, strain POL32, active compounds read low 0.99 | S. cerevisiae deletion strains, locus YKL009W, strain mrt4, active compounds read low 0.978 | S. cerevisiae deletion strains, locus YKL068W, active compounds read low 0.986 | S. cerevisiae deletion strains, locus YKL085W, strain MDH1 (second series), active compounds read low 0.982 | S. cerevisiae deletion strains, locus YKL085W, strain MDH1, active compounds read low 0.982 | S. cerevisiae deletion strains, locus YKL190W, strain CNB1, active compounds read low 0.993 | S. cerevisiae deletion strains, locus YKR001C, strain vps1, active compounds read low 0.978 | S. cerevisiae deletion strains, locus YLR039C, strain RIC1, active compounds read low 0.95 | S. cerevisiae deletion strains, locus YLR058C, strain SHM2, active compounds read low 0.982 | S. cerevisiae deletion strains, locus YLR102C, strain apc9, active compounds read low 0.999 | S. cerevisiae deletion strains, locus YLR262C, strain YPT6, active compounds read low 0.967 | S. cerevisiae deletion strains, locus YLR268W, strain sec22, active compounds read low 0.983 | S. cerevisiae deletion strains, locus YLR330W, strain CHS5, active compounds read low 0.989 | S. cerevisiae deletion strains, locus YLR342W, strain FKS1 (second series), active compounds read low 1.07 | S. cerevisiae deletion strains, locus YLR371W, strain rom2, active compounds read low 1.02 | S. cerevisiae deletion strains, locus YLR418C, strain cdc73, active compounds read low 1.05 | S. cerevisiae deletion strains, locus YML016C, strain PPZ1, active compounds read low 0.992 | S. cerevisiae deletion strains, locus YML032C, strain rad52, active compounds read low 0.978 | S. cerevisiae deletion strains, locus YML124C, strain tub3, active compounds read low 0.995 | S. cerevisiae deletion strains, locus YMR078C, strain ctf18, active compounds read low 0.99 | S. cerevisiae deletion strains, locus YMR223W, strain ubp8, active compounds read low 1.03 | S. cerevisiae deletion strains, locus YMR263W, strain SAP30, active compounds read low 1 and 0.976 | [3] 1.05 | S. cerevisiae deletion strains, locus YNL067W, strain RPL9B, active compounds read low 0.959 | S. cerevisiae deletion strains, locus YNL128W, strain TEP1, active compounds read low 1.01 | [4] 1.01 | [5] 1.01 | [6] 1.02 | S. cerevisiae deletion strains, locus YNL233W, strain BNI4, active compounds read low 0.966 | S. cerevisiae deletion strains, locus YNL250W, strain rad50, active compounds read low 0.967 | S. cerevisiae deletion strains, locus YNL271C, strain bni1, active compounds read low 0.982 | S. cerevisiae deletion strains, locus YNL298W, strain CLA4, active compounds read low 1 | S. cerevisiae deletion strains, locus YNL307C, strain MCK1, active compounds read low 0.987 | [7] 1.02 and 0.994 | S. cerevisiae deletion strains, locus YNR052C, strain pop2, active compounds read low 0.996 | S. cerevisiae deletion strains, locus YOL006C, strain TOP1, active compounds read low 0.933 | S. cerevisiae deletion strains, locus YOL012C, strain htz1 1.04 | S. cerevisiae deletion strains, locus YOL147C, strain pex11, active compounds read low 0.993 | S. cerevisiae deletion strains, locus YOR061W, strain CKA2, active compounds read low 0.963 | S. cerevisiae deletion strains, locus YOR069W, strain VPS5, active compounds read low 0.997 | [8] 1.01 | S. cerevisiae deletion strains, locus YOR136W, strain idh2, active compounds read low 0.989 | S. cerevisiae deletion strains, locus YOR144C, strain elg1, active compounds read low 0.994 | S. cerevisiae deletion strains, locus YOR184W, strain ser1, active compounds read low 1 | S. cerevisiae deletion strains, locus YOR316C, strain cot1, active compounds read low 0.986 | [9] 1.01 and 0.993 | S. cerevisiae deletion strains, locus YPR119W, strain clb2, active compounds read low 0.988 | S. cerevisiae deletion strains, locus YPR141C, strain kar3, active compounds read low 0.981 | S. cerevisiae deletion strains, locus YPR163C, strain tif3, active compounds read low 0.986 | S. cerevisiae deletion strains, locus YPR167C, strain met16, active compounds read low 0.992 | S. cerevisiae deletion strains, strain wtn01, active compounds read low 1 | S. cerevisiae strains, strain wild type, active compounds read low 0.987
